Rows were chosen to be rich in hits. Some 0.9% of all compounds tested hit in one or more screens of this group.
TAR Tat displ – HIV-1 TAR-Tat binding disruption; HIV-1 TAR RNA, Tat peptide displacement FRET; hits give high values; z-score (test concentration not listed); 100,000 tested, 0.6% active; active means z-score of 3 or more in at least 2 runs
CDC25B CDK2 inh – human CDC25B-CDK2/CyclinA binding inhibition; P30305+P24941; HTRF CDC25B-CDK2/CyclinA binding, anti-His/anti-Flag; hits give high values; z-score (test concentration not listed); 94,000 tested, 0.72% active; AID 1259370; in the data active means z-score above about 3.2
* hit, by the source's call; . = no result given; ! = not active in a repeat.

SMILES	TAR Tat displ	CDC25B CDK2 inh
COc1ccc(OC)c(C2/C(=C(\O)c3ccccc3)C(=O)C(=O)N2c2cccnc2)c1 (stereo not given)	1.9	-3.8
COc1ccc(Nc2cc(N3CCN(C)CC3)c3noc4c3c2C(=O)c2ccccc2-4)cc1	0.88	7.5*
Cc1sc2ncnc(NCc3ccc4c(c3)OCO4)c2c1C	0.1	-2
CCOC(=O)c1sc(=S)n(-c2ccc(Cl)cc2)c1N	1.5	.
O=C(CSC1=Nc2ccccc2C2=NC(Cc3c[nH]c4ccccc34)C(=O)N12)NC1CCCCC1 (stereo not given)	0.74	.
CC(C)c1ccc([C@@H]2Nc3ccc(C(=O)O)cc3[C@@H]3C=CC[C@@H]32)cc1	.	-0.19
CCNc1n[nH]c(N)c1-c1nc(-c2ccc(OC)cc2)no1	-1.2	-1.2
FC(F)(F)C(=C(NC(=S)n1cnc2ccccc21)C(F)(F)C(F)(F)F)C(F)(F)F	.	-3.2
CC1O[C@@H](Oc2c(-c3ccc(O)c(O)c3)oc3cc(O)cc(O)c3c2=O)[C@H](O)[C@H](O)[C@H]1O (stereo not given in full)	2.8	.
COc1ccc(CCNc2nc3c(S(=O)(=O)c4ccccc4)nnn3c3ccccc23)cc1OC	1	-2.4
O=C(CN1c2ccc(Br)cc2-c2ccccc2S1(=O)=O)NCCCn1ccnc1	1.4	-1.8
Cc1ccc(-c2csc(-c3cc4c([nH]c3=O)CC(c3ccccc3)CC4=O)n2)cc1 (stereo not given)	-6.3	-0.21
O=S(=O)(NC1CCCCC1)c1ccc(-n2cnnn2)cc1	-1.1	-2.2
COC(=O)c1sc2ccc(N)cc2c1OCC(C)C	-2.2	3
CCc1cc2c3c([nH]c2cc1S(=O)(=O)NCc1cccnc1)CCCC3=O	0.38	.
COc1cccc(C2CC(=O)N3CN(C4CCCC4)CSC3=C2C#N)c1 (stereo not given)	2	5.7*
Cn1c(=O)oc2cc(NS(=O)(=O)c3ccc(Cl)cc3)ccc21	-0.63	.
O=C(CN1C(=O)c2ccccc2Sc2ncccc21)Nc1ccc2c(c1)OCO2	13*	.
COc1ccc(C(=O)c2cn(Cc3ccc(F)cc3)c3cc4c(cc3c2=O)OCO4)cc1	2.2	-2.1
O=C1CC(c2cccc(F)c2)c2scc(-c3ccc(Cl)cc3)c2N1 (stereo not given)	1.5	.
O=C(Nc1ccc2snnc2c1)NC1CC1	1.6	11*
CCOC(=O)c1cn2c3c(ccc(Cl)c3c1=O)OC(C)C2 (stereo not given)	17*	.
CCC(C)(C)NS(=O)(=O)c1cc(-c2csc(C)n2)ccc1C	0.35	.
Cc1ccc(CNc2ccc3c(c2)nc(C)n3C)cc1	1.1	-1.8
Cc1ccccc1C1CC(=O)N2CN(c3ccccc3F)CSC2=C1C#N (stereo not given)	-1.2	5.1*
SMILES	TAR Tat displ	CDC25B CDK2 inh
COc1cccc(-c2nc3c(c(=O)[nH]2)Cc2ccccc2O3)c1O	1.9	-0.88
Cn1c(=O)c2cc(C(=O)NCCCN3CCCC3)sc2c2ccccc21	-0.48	0.42
COc1ccc(Nc2ncnc3sc(C(=O)O)c(C)c23)cc1OC	35*	.
CCCCNc1sc(S(C)(=O)=O)nc1S(=O)(=O)c1ccc(Cl)cc1	-0.35	-15
Cc1nn(-c2nncc(-c3ccc(F)cc3)n2)c2c1C(c1ccc(C(=O)O)cc1)CC(=O)N2 (stereo not given)	3.7*	-2
CCSCCOC(=O)C1=C(C)NC2(O)c3ccccc3C(=O)C12O (stereo not given)	.	-0.79
O=S1(=O)N=C(SCc2ccccc2Cl)Nc2ccccc21	1.4	.
CCOc1ccccc1NC(=O)NC(C)c1c(-n2cccc2)sc2c1CCCC2 (stereo not given)	0.22	-1.1
N#Cc1c(Oc2cccnc2)ccc([N+](=O)[O-])c1Oc1cccnc1	.	2.4
COC(=O)c1[nH]c2sc3c(c2c1N)CCCC3	7*	14*
Cc1cc2nc(NC3=NCN(Cc4ccco4)CN3)nc(C)c2cc1C	0.07	14*
COc1ccc(S(=O)(=O)Oc2ccc(C)cc2[N+](=O)[O-])cc1OC	.	-0.99
Cc1ccnc(Nc2nc(-c3ccc(O)cc3)cs2)c1	0.86	0.67
O=C(Nc1ccccc1Cl)c1nn(-c2ccc(F)cc2)ccc1=O	2.5	0.48
CCOc1ccc(S(=O)(=O)Nc2cc3c(c4ccccc24)OC2(C3)N(C)c3ccccc3C2(C)C)cc1 (stereo not given)	.	18*
CC1=NN(c2cccc(C(=O)O)c2)C(=O)C1	0.21	-1.1
Cc1c2c(=O)n(-c3nc4ccccc4s3)nc-2cc(O)n1CCc1cnc[nH]1	26*	-0.36
O=C(O)CCCNc1cc(N2CCC(=O)CC2)c2noc3c2c1C(=O)c1ccccc1-3	27*	14*
O=C1c2cccc(O)c2C(=O)c2c(O)cccc21	3.1	.
O=S(=O)(CCN(C1CCCC1)S(=O)(=O)c1ccc(F)cc1)N1CCNCC1	1.8	.
CCc1ccc(S(=O)(=O)NCc2c(C)nn(C)c2C)cc1	0.24	.
Cn1c(=O)c(C(=O)Nc2nccs2)c(O)c2ccccc21	.	-1.6
CCCCC(=O)Nc1nc2nc(C)c(Cl)c(C)n2n1	-0.3	-1.6
O=C(CSc1nnnn1-c1ccccc1)Nc1ncc2c(n1)CC(c1ccco1)CC2=O (stereo not given)	-4.7	15*
Nc1ccc2nc(CCC(=O)O)[nH]c2c1	1.1	19*
SMILES	TAR Tat displ	CDC25B CDK2 inh
Cc1cccnc1NC(=O)C1CC(=O)OC12CCCCC2 (stereo not given)	1.2	14*
c1ccc2c(-c3ccncc3)c[nH]c2c1	0.71	.
Cc1cc2c3c(c1)C1C=CCC1C(C(=O)O)N3CC1CC=CC21 (stereo not given)	.	-1.2
Cc1ccc2[nH]c(=O)c(-c3noc(-c4ccco4)n3)cc2c1	28*	10*
N#CC1=C2SCN(Cc3ccco3)CN2C(=O)CC1c1cccc2ccccc12 (stereo not given)	1.6	-1.5
O=C(CSc1ccsc1[N+](=O)[O-])Nc1cccc(F)c1	5.2*	-2.8
NC(=O)c1cc(S(=O)(=O)N2CCN(c3ccccc3)CC2)cs1	2	.
Cc1ccc(S(=O)(=O)c2cnc3ccccc3c2N2CCCC2)cc1C	0.73	0.08
O=C1C(Nc2ccc(F)cc2)=C(N2CCCCC2)C(=O)c2ccccc21	.	8*
NC(=O)c1nc(Nc2ccccc2)sc1NC(=O)Cc1cccs1	-0.59	.
Cc1ccc2c(c1)N(CCO)/C(=C/c1sc3ccccc3[n+]1C)S2	-0.61	-1.5
Cc1cc(=O)n2nc(N(C)CC(=O)NCCC(C)C)sc2n1	11	-0.12
O=C(CCCn1c(=O)c2cccn2c2ccc(F)cc21)NC1CCCCC1	1.1	.
COC(=O)NC1c2ccccc2Oc2ccccc21	0.32	-0.47
CCOC(=O)c1nn(-c2ccccc2)c(=O)c2c(N)scc12	-4.9	19*
CCOC(=O)c1[nH]c2sc(C)c(C)c2c1N	-2.7	3
CN1C(=O)CSc2ccc(NC(=O)NCc3ccc(F)cc3)cc21	-0.54	1.9
COC(=O)C1=C(C(=O)OC)SC(=C2C(=S)C(C)(C)Nc3ccc(OC)cc32)S1	1.3	-6.5
CCOC(=O)c1nc(N2CCc3ccccc32)c2c(C)noc2n1	0.42	.
CCN1CCN(C(=O)c2c(C)oc3c2cc(OC(C)=O)c2ccccc23)CC1	-2.3	7.7*

Source: PubChem BioAssay (Center for Chemical Genomics, University of Michigan)
